Test results reported in PubChem BioAssay (EPA / NIEHS).
Activity calls are given as the source filed them. The calls were made as follows: active = hit-call score of the fitted dose curve at least 0.9, where 1 is the maximum; inactive = score below 0.9.

Assay: CCTE_Shafer_MEA_dev_per_network_spike_spike_percent: CCTE's Neural Network Formation Assay for Percent of Spikes in a Network Spike, Shafer Lab (AID 2284054)
Procedure: CCTE_Shafer_MEA_dev assay is conducted using Axion Biosystems 48 well microelectrode array (MEA) plates and Maestro recording system. Each well of the MEA plate contains a grid of 16 microelectrodes embedded in the culture surface. Electrically active cells, such as neurons, can be cultured over the electrodes, and electrical activity in these cells can be recorded extracellularly. The spontaneous firing of neurons is captured from each electrode on a microsecond timescale providing both temporally and spatially precise data. […] The CCTE_Shafer_MEA_dev assay uses primary cultures of rat cortical neurons. Recordings are made on days post-plating 5, 7, 9 and 12. As these cultures mature over time, neural networks develop functional activity and form cohesive networks in which electrical activity can be highly coordinated. CCTE_Shafer_MEA_dev_per_network_spike_spike_percent is 1 of 19 assay components of the CCTE_Shafer_MEA_dev assay. It measures the percent of spikes (action potential firings) in a network spike (temporally-clustered group of spikes across multiple electrodes) as the number of spikes that occur within a 0.05 s time window at the peak of a network spike divided by the total number of spikes during a recording in a microelectrode array (MEA) using Axion Biosystems Maestro 768 channel amplifier with the AxIS adaptive spike detector. To collapse across multiple recordings made on days post-plating 5, 7, 9 and 12, the trapezoidal area-under-the-curve of the component is calculated.Data from the assay component CCTE_Shafer_MEA_dev_per_network_spike_spike_percent was analyzed into 1 assay endpoint. This assay endpoint, CCTE_Shafer_MEA_dev_per_network_spike_spike_percent, was analyzed in the negative analysis fitting direction relative to DMSO as the negative control and baseline of activity. Using a type of functional reporter, gain or loss-of-signal activity can be used to understand electrical activity.
On the day prior to culture, each well was coated thoroughly with 150 uL of 0.05% polyethyleneimine (PEI, Sigma Cat P3143) in 50 mM HEPES (Sigma Cat H7523) at a pH of 8. The plate was incubated at 37C for one hour. PEI was rinsed out with 500 uL of sterile water three times. Plates were stored at 4C until the day of culture. This culture was plated at a seeding density of 1.5 x 10^5 cells/well on a 48-well MEA plate, prepared as described above. Cells were administered via a 25 uL media/laminin ([…]; Sigma Cat L2020-1MG) drop directly onto the microelectrode array, as adding the cells with the laminin results in better attachment than pre-coating with laminin. After 2 hours, an additional 475 uL of cortical media was added and the cells returned to the incubator. Exposure starts at day 0 of plating and is continued over twelve days of network development until the experiment is terminated. Cells are fed with fresh medium on DIV 5 and 9, following the recordings on those days. The entire volume of media in the well is exchanged and any vehicle or compound treatment is renewed. Complete details are found in OP-NHEERL/ISTD/SBB/TJS/2015-03-r0 (available on request, email shafer.tim@epa.gov). Measurement of the electrical activity is non-invasive, and recordings can be made from the same plate over multiple different days of the culture. In cortical neurons, this allows for the measurement of extracellular action potentials over the period during which networks form in the MEA plate.

SMILES | outcome | AC50
NC(=O)C(F)(F)C(F)(F)C(F)(F)C(F)(F)C(N)=O | inactive | –
OCC(O)CC(F)(F)C(F)(F)C(F)(F)C(F)(F)F (centres undefined) | inactive | –
OCCCCC(F)(F)C(F)(F)C(F)(F)C(F)(F)F | inactive | –
CCN(CCO)S(=O)(=O)C(F)(F)C(F)(F)C(F)(F)C(F)(F)C(F)(F)C(F)(F)C(F)(F)C(F)(F)F | inactive | –
O=S(=O)(O)CCC(F)(F)C(F)(F)C(F)(F)C(F)(F)F | inactive | –
OCC(F)(F)C(F)(F)C(F)(F)CO | inactive | –
CNS(=O)(=O)C(F)(F)C(F)(F)C(F)(F)C(F)(F)C(F)(F)C(F)(F)C(F)(F)C(F)(F)F | inactive | –
FC(F)(F)C(F)(F)C(F)(F)C(F)(F)C(F)(F)C(F)(F)C(F)(F)CCI | inactive | –
CO[Si](C)(CCC(F)(F)C(F)(F)C(F)(F)C(F)(F)C(F)(F)C(F)(F)F)OC | inactive | –
NC(=O)C(F)(F)C(F)(F)C(F)(F)C(F)F | inactive | –
OC(O)C(F)(F)C(F)(F)F | inactive | –
OCC(F)(F)C(F)(F)C(F)(F)C(F)(F)C(F)(F)C(F)(F)C(F)(F)C(F)(F)CO | inactive | –
O=S(=O)(O)CCC(F)(F)C(F)(F)C(F)(F)C(F)(F)C(F)(F)C(F)(F)C(F)(F)C(F)(F)F | inactive | –
C=CC(=O)OCC(F)(F)C(F)(F)C(F)(F)COC(=O)C=C | – | 4.56 µM (active)
OCC(F)(F)C(F)(F)C(F)(F)C(F)(F)C(F)(F)C(F)(F)CO | inactive | –
NC(=O)C(F)(F)C(F)(F)C(F)(F)F | inactive | –
O=C(O)C(F)(F)C(F)(F)C(F)(F)OC(F)(F)F | inactive | –
C=CC(=O)OCCC(F)(F)C(F)(F)C(F)(F)C(F)(F)F | – | 8.58 µM (active)
NC(O)(C(F)(F)F)C(F)(F)F | inactive | –
